IL1B secr inh = qHTS for Inhibitors of Inflammasome Signaling: IL-1-beta AlphaLISA Primary Screen | THP-1 LPS/ATP IL-1B secretion, AlphaLISA, 16 h; hits give low values | activity change, % at 57.5 µM | hit rate 4.7% among 360,000 | AID 743279, 2014; in the data active means activity change below about -50%; inconclusive means mostly about -30% to -49%
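THP-1 cells pretreated 1 hr with compounds (up to 57.5 uM final), then stimulated with LPS (250 ng/mL final) plus ATP (1.25 mM final); secreted IL-1B measured by AlphaLISA after 16 hr, decreased signal indicating inhibition.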
HT1080 IDH1KD tx = qHTS for induction of synthetic lethality in tumor cells producing 2HG: qHTS for the HT-1080-IDH1KD cell line; HT-1080 IDH1 knockdown viability, ATP luminescence, 48 h; Potency, µM (series often up to 46.1 µM), without a hit: at the top dose activity, negative = toxicity, hits mostly cytotoxic; hit rate 2% among 360,000; AID 686971, 2013;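 further: potency means the concentration at half of the fitted maximal effect; 0% = DMSO wells and -100% = cell-free medium wells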
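IDH1KD HT-1080 cells, 750/well, RPMI + 5% FBS; compound pinned after 2 h settling; 48 h, 37 °C; CellTiter-Glo luminescence; % activity normalised to DMSO and no-cell wells; curves fitted, classed by r2 and efficacy.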
HT1080NT lethal = qHTS for induction of synthetic lethality in tumor cells producing 2HG: qHTS for the HT-1080-NT fibrosarcoma cell line | HT-1080-NT fibrosarcoma viability, CellTiter-Glo ATP luminescence, 48 h | Potency, µM (series often up to 46.1 µM), for the others: top-dose activity, negative = less viability, hits mostly cytotoxic | hit rate 1.6% among 360,000;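 further: NT is the 2HG producing partner of a matched IDH1 knockdown line; potency means the concentration at half of the fitted maximal effect; 0% = DMSO-treated cells and -100% = media-only wells without cells; nearly all actives have a fitted effect of over 55% in size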
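A 48-hour cytotoxicity screen used HT-1080-NT cells plated 2 hours before compound delivery. ATP-based CellTiter-Glo luminescence measured viability, normalized to DMSO and no-cell controls.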
DT40 TDP1 CPT = qHTS for Inhibitors of human tyrosyl-DNA phosphodiesterase 1 (TDP1): qHTS in cells in presence of CPT; hit rate 12% among 420,000; AID 686979, 2013; chicken DT40 Tdp1-/-;hTDP1 cells + 20 nM CPT, ATP luminescence, 48 h; Potency, µM (top dose mostly 46.2 µM), for the others: top-dose activity change, negative = growth inhibition, actives largely listed as inhibitors; further: potency means the concentration at half of the fitted maximal effect; nearly all actives have a fitted effect of over 55% in size
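Cell growth measured by CellTiter-Glo luminescence after a minimum 48 h, 37 C compound exposure with 20 nM CPT in Tdp1-knockout DT40 cells stably expressing hTDP1, seeded 400/well; qHTS titration format.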
DT40 TDP1 no CPT = qHTS for Inhibitors of human tyrosyl-DNA phosphodiesterase 1 (TDP1): qHTS in cells in absence of CPT. DT40 Tdp1-/- hTDP1 cells, no CPT, ATP luminescence, 48 h. Potency, µM (doses to about 46.2 µM), for the others: top-dose activity change, negative = growth inhibition, most hits filed as inhibitors. hit rate 15% among 420,000. AID 686978, 2013; further: potency means the concentration at half of the fitted maximal effect; nearly all actives have a fitted effect of over 55% in size
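Growth kinetics read by CellTiter-Glo luminescence after ≥48 hr at 37 °C. Cells: DT40 Tdp1-/- stably carrying human TDP1, 400 per well, compound exposure in the absence of CPT (DMSO vehicle).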
* hit, by the source's call; ? = inconclusive; nt = no result shown; [ ] = dose if it differs, or a comment. Rows were chosen to be rich in hits. Some 19% of all compounds tested hit in one or more screens of this group. Unless noted, the call rests on the fitted dose curve; in most records, active means well fitted curve in the direction sought with a large enough effect; inconclusive means small, poorly fitted or top-dose-only effect, or another doubt; inactive means no such curve, though single readings can be large; an effect the other way counts as inactive or inconclusive. Unless noted, on the % scale 0 is the no-effect control and ±100 the full control effect.

SMILES | IL1B secr inh | HT1080 IDH1KD tx | HT1080NT lethal | DT40 TDP1 CPT | DT40 TDP1 no CPT
Cc1ccc(C)c(S(=O)(=O)N2CCN(C(=O)CCc3c[nH]c4ccccc34)CC2)c1 | -6 | 2% | 1% | -5% | -22%
Cc1cc(C)c(NC(=O)CSc2nc(=O)[nH]c3c2CCCC3)c(C)c1 | nt | nt | nt | ? | 23µM*
COC(=O)[C@]12CCCCC=C1N(Cc1ccccc1)C(=O)[C@H](CC(=O)NCc1ccc(OC)c(OC)c1)C2 | -20 | -5% | 13% | 23µM* | 23µM*
Cc1ccc(S(=O)(=O)C(CNC(=O)C(=O)NCc2ccc(Cl)cc2)c2ccco2)cc1 (stereo unspecified) | nt | nt | nt | -3% | -14%
CC(C)CNC(=O)COC(=O)c1c2c(nc3ccccc13)/C(=C\c1cccs1)CC2 | -5 | ? | -5% | ? | 21µM*
O=C(CNC1=NCCC1)c1ccc2c(c1)OCCO2 | 9 | 14% | 5% | ? | 18µM*
Clc1ccc(-c2csc(NNC3=NCCCCC3)n2)cc1 | -77* | -5% | -2% | ? | 16µM*
CCN(CC)c1ccc(CN(C(=O)c2cc(=O)c3ccccc3o2)C2CCS(=O)(=O)C2)cc1 (stereo unspecified) | nt | nt | nt | 16µM* | ?
CCOc1cc(C=C2C(=O)c3ccccc3C2=O)ccc1OCC(=O)Nc1ccc(C)cc1 | 14 | 13% | 8% | ? | ?
CC(=O)N1c2ccc(C)cc2C(c2ccccc2)CC1C (stereo unspecified) | -55* | -12% | -1% | ? | ?
CCCc1nc2oc3c(NCCN(C)C)ncnc3c2c2c1CCCC2 | 0 | ? | -19% | 18µM* | 16µM*
NS(=O)(=O)c1cccc(NC(=O)CSc2ncc(C(F)(F)F)cc2Cl)c1 | -111* | -5% | -1% | -40% | -29%
CCCCC(=O)Nc1ccc2c(c1)nc(CN1CCN(C(=O)OCC)CC1)n2C | 26 | -1% | -5% | ? | -29%
CC(C)[C@H](NC(=O)OC(C)(C)C)c1cc(C(=O)N2CCOCC2)c(N)s1 | 17 | 20% | 4% | -30% | ?
Cc1nc(C)c2c(=O)cc(-c3ccccc3)[nH]c2n1 | 42 | 8.9µM* | 10µM* | 4.5µM* | 5.6µM*
O=C(NC1(C(F)(F)F)N=C(c2ccccc2)N(Cc2ccccc2)C1=O)c1ccc(F)cc1 (stereo unspecified) | nt | nt | nt | 21µM* | ?
CCC(=O)N(CC(=O)Nc1sc(C)c(C)c1C(N)=O)Cc1ccc(F)cc1 | 8 | 8% | 6% | 21µM* | 15µM*
Cc1ccc(-n2nnnc2SCC(=O)NCC2(N3CCOCC3)CCCCC2)cc1 | 4 | 1% | 2% | ? | ?
O=C(NCCc1c[nH]c2ccc(Cl)cc12)c1cccnc1 | -1 | -6% | -24% | ? | 21µM*
Cc1nc(CC(=O)Nc2nc(-c3ccccc3)cs2)cs1 | -11 | 0% | -3% | -4% | -26%
COc1ccc(-c2ccc(C(=O)N3CCc4c(cnc(C)c4CNS(=O)(=O)N(C)C)C3)o2)cc1 | nt | nt | nt | -3%[9.04 µM] | ?
Nc1c(C(=O)Nc2cccc(C(=O)O)c2)sc2nc3c(cc12)CCCC3 | 5 | 13% | 18% | 1% | 2%
Cc1ccc(Cn2c(C)c3cnn(CC(=O)NC4CCCC4)c(=O)c3c2C)cc1 | 19 | 15% | 10% | ? | ?
O=C(C[n+]1cc(-c2ccc(F)cc2)n2c1CCC2)c1cccs1 | 0 | -1% | -2% | -5% | -23%
COCCNC(=O)/C(C#N)=C/c1cc(C)n(C2CCCCC2)c1C | -15 | 0% | -18% | ? | 16µM*

Source: PubChem BioAssay
